Active and inactive are the calls of the source. Calls come from the whole dose curve; as a rule, active = well fitted curve in the direction sought with a large enough effect in the repeat runs; inconclusive = weak or mixed curves; inactive = flat fitted curve, though single readings scatter.
Test: qHTS assay to test for compound auto fluorescence at 535 nm (green) in HEK293 cell free culture (AID 720682)
Details: cell-free medium, green autofluorescence 485/535 nm; series mostly up to 91.3 µM
Summary of the method: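 DMEM + 10% FBS, cell-free; cpd or DMSO pinned in; Ex485/Em535 read; output as fluorescein-equivalent signal.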
With O=C(O)CCCOc1ccc(Cl)cc1Cl the outcome was “inactive”.
With C[Si](Cn1cncn1)(c1ccc(F)cc1)c1ccc(F)cc1 the outcome was “inactive”.
In the case of C[C@]12C=CC3=C4CCC(=O)C=C4CC[C@H]3[C@@H]1CC[C@@H]2O, the outcome is reported as “inactive”.
For FC(Cl)(Cl)C(F)(Cl)Cl, the outcome was “inactive”.
With O=C(O)C(F)(F)C(F)(F)C(F)(F)C(F)(F)C(F)(F)C(F)(F)C(F)(F)C(F)(F)F the outcome was “inactive”.
With CCC1(C2=NCCN2)Cc2ccccc2O1 (configuration not stated) the outcome was “inactive”.
For O=C(O)C(O)C(O)C(=O)O (configuration not stated), the outcome was “inactive”.
In the case of Nc1ccc2c(c1)Cc1ccccc1-2, the outcome is reported as “inactive”.
For CC(Oc1cc(Cl)c(Cl)cc1Cl)C(=O)O (configuration not stated), the outcome was “inactive”.
For CN1C[C@H](C(=O)N[C@]2(C)O[C@@]3(O)[C@@H]4CCCN4C(=O)[C@H](Cc4ccccc4)N3C2=O)C=C2c3cccc4[nH]cc(c34)C[C@H]21, the outcome was “inactive”.
For C=C(C)C(=O)OCCCCOC(=O)C(=C)C, the outcome was “inactive”.
With Cc1ccc(N)c(C)c1 the outcome was “inactive”.
In the case of COP(=O)(OC)OC(Br)C(Cl)(Cl)Br (configuration not stated), the outcome is reported as “inactive”.
In the case of CC[N+]1(CCOC(=O)C(O)(c2ccccc2)c2ccccc2)CCCCC1, the outcome is reported as “inactive”.
With O=CC=O the outcome was “inactive”.
For C[CH2][Hg][S]c1ccccc1C(=O)O, the outcome was “inactive”.
In the case of O=P(OCC(Br)CBr)(OCC(Br)CBr)OCC(Br)CBr (configuration not stated), the outcome is reported as “inactive”.

— PubChem BioAssay (Tox21)
